According to PubChem BioAssay (NCATS):
Values joined by “and” are separate entries in the source; they are usually repeats but may differ in a detail not shown here. Equal values may be shown once. Inconclusive results are not listed. Entries that show only a call come without a potency. A number with no mark means an inactive call. Active and inactive are the calls of the source. Calls come from the whole dose curve; as a rule, active = well fitted curve in the direction sought with a large enough effect; inconclusive = small, poorly fitted or top-dose-only effect, or another doubt; inactive = no such curve, though single readings can be large; an effect the other way counts as inactive or inconclusive.

Assays:
[1] = biological target: Cellular tumor antigen p53 (Homo sapiens) (UniProt P04637); test: Primary qHTS for small molecule compounds that upregulate eGFP-tagged delta133p53alpha (in N-terminal) cells. (AID 2060322); conditions: NCI-H358 eGFP-delta133p53alpha fluorescence, 24 h; activation: active compounds read high; note: nearly all actives have a fitted effect of over 75% in size; note: potency is the fitted concentration of half-maximal effect; for activation: series mostly up to about 56 µM
Chain of Cellular tumor antigen p53 (Homo sapiens) (P04637 whole entry, looked up): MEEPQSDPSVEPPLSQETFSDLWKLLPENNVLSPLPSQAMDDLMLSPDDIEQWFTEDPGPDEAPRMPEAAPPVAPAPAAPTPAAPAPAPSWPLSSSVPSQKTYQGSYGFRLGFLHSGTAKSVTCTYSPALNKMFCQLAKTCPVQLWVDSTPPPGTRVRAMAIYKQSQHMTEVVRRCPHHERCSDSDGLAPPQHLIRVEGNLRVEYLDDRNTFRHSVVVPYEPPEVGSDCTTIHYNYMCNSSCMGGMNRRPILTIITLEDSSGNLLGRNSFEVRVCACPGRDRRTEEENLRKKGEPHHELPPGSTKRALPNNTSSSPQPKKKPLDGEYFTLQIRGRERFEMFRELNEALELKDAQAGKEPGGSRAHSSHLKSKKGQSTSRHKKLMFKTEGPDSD
Summary of the method: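 NCI-H358 cells pre-induced 24 h with 10 ng/ml doxycycline to express N-terminal eGFP-delta133p53alpha, then dosed 24 h at 37C without doxycycline; fixed, Hoechst-stained, GFP intensity by laser scanning cytometry, normalized to DMSO (0%) and 57.5 uM 5-azacytidine (100%).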

[2] = biological target: Aldehyde dehydrogenase, mitochondrial (Homo sapiens) (UniProt P05091); test: qHTS for Inhibitors of the Aldehyde Dehydrogenase Family (ALDH2) Primary screen (AID 2061308); note: nearly all actives have a fitted effect of over 55% in size
[3] = biological target: Retinaldehyde dehydrogenase 3 (Homo sapiens) (UniProt P47895); test: qHTS for Inhibitors of the Aldehyde Dehydrogenase Family (ALDH1A3) Primary screen (AID 2061315)

| Compound | Potency [1] | Potency [2] | Potency [3] | activation [1] | activity change, negative = inhibition [2] | activity change, negative = inhibition [3] |
| --- | --- | --- | --- | --- | --- | --- |
| Oc1ccc2c(-c3c(-c4ccccn4)nn4c3CCC4)ccnc2c1 | 26.9 µM (active) | inactive | inactive |  |  |  |
| C=C1/C(=C/C=C2\CCC[C@]3(C)[C@@H]([C@@H](C)OCCC(O)(CC)CC)CC[C@@H]23)C[C@@H](O)C[C@@H]1O |  | inactive | inactive | -5% |  |  |
| Cc1cccc(Nc2cc(Cl)nc(SCC(=O)O)n2)c1C |  | inactive | inactive | 23.4% and 14.3% |  |  |
| CC(=O)O[C@H]1CC[C@@]2(C)C(CC[C@@H](C)[C@]23Cc2c(O)cc4c(c2O3)CN([C@@H](CCC(=O)O)C(=O)O)C4=O)C1(C)C (some centres not stated) |  | inactive | inactive | 0.763% |  |  |
| O=C(OC1C=C(CO)C2C(OC3OC(CO)C(O)C(O)C3O)OC=CC12)c1ccc(O)cc1 (configuration not stated) |  | inactive | inactive | -16% |  |  |
| COc1cc(OC)cc(C(=O)Nc2ccc(Cl)c(-c3nc4ccc(N(C)C)cc4[nH]3)c2)c1 |  | inactive | inactive | -11.5% |  |  |
| Cc1ccc(C)c(NC(=O)[C@@H]2CCCN2S(=O)(=O)c2cccc3cccnc23)c1 |  | inactive | inactive | -4.33% |  |  |
| C=C(C(=O)O)[C@@H]1CC=C2CCC[C@H](C)[C@@]2(C)C1 |  | inactive | inactive | -21.4% |  |  |
| C=C1C2CCC3C(CCC4[C@@]3(C)CCC[C@@]4(C)C(=O)O)(C2)[C@@H]1OC(=O)/C(C)=C\C (some centres not stated) |  | inactive | inactive | -8.93% |  |  |
| CCC(C)/C=C(C)/C=C/C1=CC2=C(Cl)C(=O)C(C)(OC(C)=O)C(=O)C2=CN1CCCC(=O)O (configuration not stated) |  | inactive | inactive | 0.763% |  |  |
| COc1ccnc2[nH]cc(C(=O)C(=O)N3CCN(C(=O)c4ccccc4)CC3C)c12 (configuration not stated) |  | inactive | inactive | -3% |  |  |
| CC1=CC(=O)C[C@H]2[C@@H]1CC[C@@H](C)[C@]21CO[C@H](c2ccoc2)C1=O |  | inactive | inactive | -3.82% |  |  |
| CCCCC1CCN(CCCC(=O)c2ccccc2C)CC1 |  | inactive | inactive | 17% |  |  |
| C/C1=C\CC[C@]2(C)O[C@@H]2[C@H](O)[C@H](C(C)C)[C@H](OC(=O)/C=C/c2ccccc2)C1 |  | inactive | inactive | 6.25% |  |  |
| COc1cc(CCC2=NN=C(NC(=O)c3ccc(N4C[C@@H](C)N[C@@H](C)C4)cc3)C2)cc(OC)c1 |  | inactive | inactive | -0.333% |  |  |
| CN=C(N)NCCCCC/C=C(/C)CC(C)C1OC(=O)C(C)C(O)/C=C/C(C)C(O)CC(O)C(C)C(O)CCC(C)C(O)CC2(O)OC(CC(OC(=O)CC(=O)O)CC(O)CC(O)C(C)C(O)/C(C)=C/CCC1C)CC(O)C2O (configuration not stated) |  | inactive | inactive | -19.1% |  |  |
| O=C(OCc1ccccc1O[C@@H]1O[C@H](CO)[C@@H](O)[C@H](O)[C@H]1O)C1(O)C=CCCC1O (some centres not stated) |  | inactive | inactive | -2.29% |  |  |
| CC/C=C\CC1C(=O)C=CC1(CCCCC1CCC(=O)O1)OC(C)=O (configuration not stated) |  | inactive | inactive | 9.92% |  |  |
| O=C(/C=C/c1ccc(O)cc1)OC[C@]12O[C@H]1[C@@H](O)[C@@H]1C=CO[C@@H](O[C@@H]3O[C@H](CO)[C@@H](O)[C@H](O)[C@H]3O)[C@@H]12 |  | inactive | inactive | 18.3% |  |  |
| O=[N+]([O-])c1cccc2[nH]c(CNc3nc(N4CCOCC4)nc4c3ncn4-c3ccsc3)nc12 | 0.301 µM (active) | inactive | inactive |  |  |  |
| CC1CCC2(NC1)OC1C(=O)C3C4CCC5CC(O[C@@H]6O[C@H](CO)[C@@H](O)[C@H](O)[C@H]6O[C@@H]6O[C@@H](C)[C@H](O)[C@@H](O)[C@H]6O)CCC5(C)C4CCC3(C)C1C2C (some centres not stated) |  | inactive | inactive | 10.7% |  |  |
| C=C1C(O)CC2C(C(=O)O)=COC(O[C@@H]3O[C@H](COC(=O)c4ccc(O)cc4)[C@@H](O)[C@H](O)[C@H]3O)C12 (some centres not stated) |  | inactive | inactive | -6.11% |  |  |
| C=C1CCC2C(C(C)(C)O)CCC2(C)CC(O)C(=C)CCC1O (configuration not stated) |  | inactive | inactive | -12.5% |  |  |
| CC(=O)O[C@@H]1C[C@]2(C)[C@@]3(CCC4[C@@]5(C)CC[C@H](O[C@@H]6O[C@H](C(=O)O)[C@@H](O)[C@H](OC7OC(CO)C(O)C(O)[C@H]7O[C@@H]7O[C@@H](C)[C@H](O)[C@@H](O)[C@H]7O[C@@H]7OC[C@](O)(CO)[C@H]7O)[C@H]6OC6OC(CO)C(O)C(O)C6O)C(C)(C)C5CC[C@]42C)OC[C@@]12CCC(C)(C)CC23 (some centres not stated) |  |  |  | -16% | 9.13% [at 11.2 µM] | 6.07% [at 11.2 µM] |
